Assay results reported in paper PMC7862700, “An all-to-all approach to the identification of sequence-specific readers for epigenetic DNA modifications on cytosine”.

Legend:
Assay in all cases: DAPPL (digital affinity profiling via proximity ligation, sequencing); 10 mM Tris-HCl pH 7.5, 50 mM NaCl, 1 mM DTT, 4% glycerol, room temperature, 30 min; GST-TFs on glutathione beads, 16-mer random dsDNA library, 0.1% formaldehyde crosslink after washing; high values mean tight binding
FLI1 = target: T1, FLI1 (Homo sapiens, UniProt Q01543 1-452); settings: protein: recombinant; tags: N-terminal GST; dsDNA, one strand shown
T1 sequence: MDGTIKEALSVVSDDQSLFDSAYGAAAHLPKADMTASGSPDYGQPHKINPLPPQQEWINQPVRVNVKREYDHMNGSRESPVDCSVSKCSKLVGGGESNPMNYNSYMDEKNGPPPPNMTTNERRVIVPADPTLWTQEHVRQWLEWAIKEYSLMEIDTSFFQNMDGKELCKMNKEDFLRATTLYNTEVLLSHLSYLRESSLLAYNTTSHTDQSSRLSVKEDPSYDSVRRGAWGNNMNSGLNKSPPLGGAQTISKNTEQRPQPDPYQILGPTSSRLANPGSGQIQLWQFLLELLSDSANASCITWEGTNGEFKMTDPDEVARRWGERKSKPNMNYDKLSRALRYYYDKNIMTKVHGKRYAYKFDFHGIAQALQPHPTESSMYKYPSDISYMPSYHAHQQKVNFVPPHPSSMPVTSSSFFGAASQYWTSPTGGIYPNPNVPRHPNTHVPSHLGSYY
How it was run: (§1)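 Human transcription factors fused to GST were expressed in yeast, captured on glutathione beads, given DNA barcodes and pooled with a GST-only negative control. Pools were incubated with 200 nmole of a 16-mer random double-stranded DNA library in Tris/NaCl/DTT/glycerol buffer at room temperature for 30 min. They were then washed, crosslinked with 0.1% formaldehyde, proximity-ligated (BsaI/T4 ligase, 1 h, 37 °C), PCR-amplified and sequenced on an Illumina NextSeq500. Binding signal is each 6-mer's read frequency for a factor divided by its frequency for the GST control.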

ELK1 = target: T2, ELK1 (Homo sapiens, UniProt P19419 1-428); settings: protein: recombinant; tags: N-terminal GST; dsDNA, one strand shown
T2 sequence: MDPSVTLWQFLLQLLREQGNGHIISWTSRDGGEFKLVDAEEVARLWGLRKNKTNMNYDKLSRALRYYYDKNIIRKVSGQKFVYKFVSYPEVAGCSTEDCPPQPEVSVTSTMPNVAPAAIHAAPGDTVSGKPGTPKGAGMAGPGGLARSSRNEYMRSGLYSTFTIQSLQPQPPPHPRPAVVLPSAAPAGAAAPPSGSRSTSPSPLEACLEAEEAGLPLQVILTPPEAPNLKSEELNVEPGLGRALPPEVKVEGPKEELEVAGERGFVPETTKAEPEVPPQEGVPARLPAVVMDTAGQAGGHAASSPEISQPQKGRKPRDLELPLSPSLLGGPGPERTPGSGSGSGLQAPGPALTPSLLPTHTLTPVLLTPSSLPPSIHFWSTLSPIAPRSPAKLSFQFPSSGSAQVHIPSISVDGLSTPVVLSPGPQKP
How it was run: as §1

GABPA = target: T3, GABPA (Homo sapiens, UniProt Q06546 1-454); settings: protein: recombinant; tags: N-terminal GST; dsDNA, one strand shown
T3 sequence: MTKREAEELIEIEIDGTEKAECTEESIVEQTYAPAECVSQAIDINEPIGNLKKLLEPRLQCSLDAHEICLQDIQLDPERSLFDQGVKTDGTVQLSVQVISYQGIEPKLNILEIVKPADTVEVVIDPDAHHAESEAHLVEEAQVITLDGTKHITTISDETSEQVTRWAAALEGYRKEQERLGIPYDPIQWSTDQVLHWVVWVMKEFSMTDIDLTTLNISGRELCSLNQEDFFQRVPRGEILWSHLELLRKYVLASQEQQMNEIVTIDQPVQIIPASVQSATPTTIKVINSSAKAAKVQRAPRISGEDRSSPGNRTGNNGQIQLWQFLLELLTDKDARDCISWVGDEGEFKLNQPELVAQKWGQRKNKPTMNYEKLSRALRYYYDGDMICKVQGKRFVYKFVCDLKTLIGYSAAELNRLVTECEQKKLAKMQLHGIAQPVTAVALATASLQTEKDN
How it was run: as §1

ERG = target: T4, ERG (Homo sapiens, UniProt P11308 1-479); settings: protein: recombinant; tags: N-terminal GST; dsDNA, one strand shown
T4 sequence: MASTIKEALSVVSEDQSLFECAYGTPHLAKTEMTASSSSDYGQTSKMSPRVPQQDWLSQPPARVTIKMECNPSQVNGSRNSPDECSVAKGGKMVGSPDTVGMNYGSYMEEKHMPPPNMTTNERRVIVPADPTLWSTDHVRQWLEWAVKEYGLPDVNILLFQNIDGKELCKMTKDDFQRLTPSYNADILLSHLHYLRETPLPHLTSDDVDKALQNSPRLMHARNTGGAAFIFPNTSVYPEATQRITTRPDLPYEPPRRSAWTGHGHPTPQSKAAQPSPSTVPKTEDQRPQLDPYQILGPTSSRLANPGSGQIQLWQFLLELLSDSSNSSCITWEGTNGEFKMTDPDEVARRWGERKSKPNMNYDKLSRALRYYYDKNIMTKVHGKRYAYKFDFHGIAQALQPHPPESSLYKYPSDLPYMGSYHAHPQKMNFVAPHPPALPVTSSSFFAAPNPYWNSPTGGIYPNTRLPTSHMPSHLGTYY
How it was run: as §1

ELF1 = ELF1 (Homo sapiens, UniProt P32519 1-619); settings: protein: recombinant; tags: N-terminal GST; dsDNA, one strand shown
Chain of ELF1 (P32519 whole entry): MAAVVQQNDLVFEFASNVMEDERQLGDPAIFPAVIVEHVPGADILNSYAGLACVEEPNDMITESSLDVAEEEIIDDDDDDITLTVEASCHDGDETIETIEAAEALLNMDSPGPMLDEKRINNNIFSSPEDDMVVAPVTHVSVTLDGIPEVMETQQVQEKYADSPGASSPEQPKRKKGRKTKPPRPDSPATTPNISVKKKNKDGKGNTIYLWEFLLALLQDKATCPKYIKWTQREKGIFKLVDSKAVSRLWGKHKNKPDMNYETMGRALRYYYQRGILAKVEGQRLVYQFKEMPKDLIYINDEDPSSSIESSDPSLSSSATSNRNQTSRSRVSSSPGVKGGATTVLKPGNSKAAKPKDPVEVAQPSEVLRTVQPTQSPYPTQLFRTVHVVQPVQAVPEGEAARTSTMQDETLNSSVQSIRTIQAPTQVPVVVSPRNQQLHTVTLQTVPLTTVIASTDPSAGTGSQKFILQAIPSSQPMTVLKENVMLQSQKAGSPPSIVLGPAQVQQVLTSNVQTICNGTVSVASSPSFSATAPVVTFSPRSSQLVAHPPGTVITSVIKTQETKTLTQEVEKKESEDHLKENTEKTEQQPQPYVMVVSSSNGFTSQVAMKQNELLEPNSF
How it was run: as §1

EHF = target: T5, EHF (Homo sapiens, UniProt Q9NZC4 1-300); settings: protein: recombinant; tags: N-terminal GST; dsDNA, one strand shown
T5 sequence: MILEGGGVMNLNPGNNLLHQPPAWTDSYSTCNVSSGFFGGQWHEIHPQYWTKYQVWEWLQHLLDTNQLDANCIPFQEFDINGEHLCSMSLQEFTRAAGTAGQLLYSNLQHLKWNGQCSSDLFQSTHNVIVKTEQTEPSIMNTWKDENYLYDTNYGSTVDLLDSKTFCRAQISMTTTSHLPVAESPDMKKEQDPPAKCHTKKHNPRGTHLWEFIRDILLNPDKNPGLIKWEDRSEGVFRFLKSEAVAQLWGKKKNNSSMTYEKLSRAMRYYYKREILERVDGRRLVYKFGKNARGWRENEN
How it was run: as §1

SPI1 = SPI1 (Homo sapiens, UniProt P17947 1-270); settings: protein: recombinant; tags: N-terminal GST; dsDNA, one strand shown
How it was run: as §1

SPIB = SPIB (Homo sapiens, UniProt Q01892 1-262); settings: protein: recombinant; tags: N-terminal GST; dsDNA, one strand shown
Chain of SPIB (Q01892 whole entry): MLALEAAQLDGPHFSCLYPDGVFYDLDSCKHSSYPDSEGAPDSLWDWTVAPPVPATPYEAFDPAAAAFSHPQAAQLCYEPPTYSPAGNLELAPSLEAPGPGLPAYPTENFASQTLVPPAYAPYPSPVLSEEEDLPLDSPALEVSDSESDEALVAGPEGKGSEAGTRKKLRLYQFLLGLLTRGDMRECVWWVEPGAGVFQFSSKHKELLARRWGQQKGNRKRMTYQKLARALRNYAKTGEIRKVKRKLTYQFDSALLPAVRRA
How it was run: as §1

ELK3 = target: T6, ELK3 (Homo sapiens, UniProt P41970 1-407); settings: protein: recombinant; tags: N-terminal GST; dsDNA, one strand shown
T6 sequence: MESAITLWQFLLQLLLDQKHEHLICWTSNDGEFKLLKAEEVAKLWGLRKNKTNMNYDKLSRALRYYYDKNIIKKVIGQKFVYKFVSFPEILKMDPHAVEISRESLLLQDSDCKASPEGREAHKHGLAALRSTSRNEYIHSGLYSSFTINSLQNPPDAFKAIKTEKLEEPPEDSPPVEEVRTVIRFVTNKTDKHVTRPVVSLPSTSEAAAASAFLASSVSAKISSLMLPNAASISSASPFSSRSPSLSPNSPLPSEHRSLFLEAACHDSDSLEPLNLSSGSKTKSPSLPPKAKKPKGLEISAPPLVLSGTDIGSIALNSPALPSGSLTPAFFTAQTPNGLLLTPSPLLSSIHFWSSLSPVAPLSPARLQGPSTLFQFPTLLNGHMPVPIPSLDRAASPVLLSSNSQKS
How it was run: as §1

FEV = target: T7, FEV (Homo sapiens, UniProt Q99581 1-238); settings: protein: recombinant; tags: N-terminal GST; dsDNA, one strand shown
T7 sequence: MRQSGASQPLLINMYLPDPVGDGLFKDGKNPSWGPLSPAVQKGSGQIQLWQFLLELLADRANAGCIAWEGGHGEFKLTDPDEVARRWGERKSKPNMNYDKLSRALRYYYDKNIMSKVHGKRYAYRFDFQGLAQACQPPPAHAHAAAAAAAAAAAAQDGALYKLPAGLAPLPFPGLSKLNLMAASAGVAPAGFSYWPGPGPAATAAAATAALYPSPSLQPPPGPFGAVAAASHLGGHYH
How it was run: as §1

ETV5 = ETV5 (Homo sapiens, UniProt P41161 1-510); settings: protein: recombinant; tags: N-terminal GST; dsDNA, one strand shown
Chain of ETV5 (P41161 whole entry): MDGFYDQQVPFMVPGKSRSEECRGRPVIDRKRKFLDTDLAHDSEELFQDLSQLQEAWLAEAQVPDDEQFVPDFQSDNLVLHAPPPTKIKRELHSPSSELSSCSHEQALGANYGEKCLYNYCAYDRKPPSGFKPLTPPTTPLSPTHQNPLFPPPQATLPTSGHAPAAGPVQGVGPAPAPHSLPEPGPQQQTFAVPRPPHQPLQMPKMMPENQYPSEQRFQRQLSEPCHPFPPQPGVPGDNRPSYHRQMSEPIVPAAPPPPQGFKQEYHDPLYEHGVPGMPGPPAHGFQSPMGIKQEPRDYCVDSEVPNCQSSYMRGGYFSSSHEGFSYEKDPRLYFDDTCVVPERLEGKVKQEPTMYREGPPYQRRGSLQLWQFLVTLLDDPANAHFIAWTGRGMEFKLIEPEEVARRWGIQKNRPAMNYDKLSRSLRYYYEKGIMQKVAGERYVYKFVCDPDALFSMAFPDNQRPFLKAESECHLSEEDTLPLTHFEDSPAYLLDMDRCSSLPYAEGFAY
How it was run: as §1

HSF1 = HSF1 (Homo sapiens, UniProt Q00613 1-529); settings: protein: recombinant; tags: N-terminal GST; chain copies: 3; dsDNA, one strand shown
Chain of HSF1 (Q00613 whole entry): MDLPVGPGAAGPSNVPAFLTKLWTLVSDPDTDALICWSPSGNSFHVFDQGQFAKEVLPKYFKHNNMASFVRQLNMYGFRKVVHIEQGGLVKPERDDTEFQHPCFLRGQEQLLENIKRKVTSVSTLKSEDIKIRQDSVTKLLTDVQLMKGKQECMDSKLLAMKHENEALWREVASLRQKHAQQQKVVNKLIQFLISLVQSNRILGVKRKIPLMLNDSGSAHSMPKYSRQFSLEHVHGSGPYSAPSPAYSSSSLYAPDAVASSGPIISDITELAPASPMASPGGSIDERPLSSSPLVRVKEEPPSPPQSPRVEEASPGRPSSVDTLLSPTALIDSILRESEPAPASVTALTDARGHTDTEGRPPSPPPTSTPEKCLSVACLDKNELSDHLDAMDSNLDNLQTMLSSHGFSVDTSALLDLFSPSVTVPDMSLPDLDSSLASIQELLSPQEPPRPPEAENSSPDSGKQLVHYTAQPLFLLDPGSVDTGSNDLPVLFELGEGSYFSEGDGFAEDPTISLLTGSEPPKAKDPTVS
How it was run: as §1

SPIC = target: T8, SPIC (Homo sapiens, UniProt Q8N5J4 1-248); settings: protein: recombinant; tags: N-terminal GST; dsDNA, one strand shown
T8 sequence: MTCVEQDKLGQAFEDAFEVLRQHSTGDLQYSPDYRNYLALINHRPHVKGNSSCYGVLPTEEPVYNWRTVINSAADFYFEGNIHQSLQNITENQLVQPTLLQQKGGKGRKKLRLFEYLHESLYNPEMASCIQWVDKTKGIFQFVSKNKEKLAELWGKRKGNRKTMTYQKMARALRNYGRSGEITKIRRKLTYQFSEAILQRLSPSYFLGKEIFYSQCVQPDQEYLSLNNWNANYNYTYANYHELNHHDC
How it was run: as §1

ELF4 = ELF4 (Homo sapiens, UniProt Q99607 1-663); settings: protein: recombinant; tags: N-terminal GST; dsDNA, one strand shown
Chain of ELF4 (Q99607 whole entry): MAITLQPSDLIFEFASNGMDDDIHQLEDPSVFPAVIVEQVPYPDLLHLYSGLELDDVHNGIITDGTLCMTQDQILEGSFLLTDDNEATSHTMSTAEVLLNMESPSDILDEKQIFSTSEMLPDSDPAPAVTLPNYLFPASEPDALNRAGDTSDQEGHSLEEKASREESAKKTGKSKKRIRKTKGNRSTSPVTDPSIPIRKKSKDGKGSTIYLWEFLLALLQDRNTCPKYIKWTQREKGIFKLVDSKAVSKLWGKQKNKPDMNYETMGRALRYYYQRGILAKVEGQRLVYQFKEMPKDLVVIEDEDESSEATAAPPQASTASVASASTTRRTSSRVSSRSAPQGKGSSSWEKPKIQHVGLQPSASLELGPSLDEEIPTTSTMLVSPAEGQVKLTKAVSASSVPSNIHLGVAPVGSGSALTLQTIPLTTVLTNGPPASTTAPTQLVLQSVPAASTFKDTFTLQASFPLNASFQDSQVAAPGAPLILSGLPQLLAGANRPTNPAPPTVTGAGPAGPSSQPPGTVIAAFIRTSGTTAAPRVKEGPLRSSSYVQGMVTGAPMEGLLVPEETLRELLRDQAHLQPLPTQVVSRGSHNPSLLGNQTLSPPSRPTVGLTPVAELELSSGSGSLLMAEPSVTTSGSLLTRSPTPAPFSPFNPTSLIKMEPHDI
How it was run: as §1

ELK4 = target: T9, ELK4 (Homo sapiens, UniProt P28324-2 1-405); settings: protein: recombinant; tags: N-terminal GST; dsDNA, one strand shown
T9 sequence: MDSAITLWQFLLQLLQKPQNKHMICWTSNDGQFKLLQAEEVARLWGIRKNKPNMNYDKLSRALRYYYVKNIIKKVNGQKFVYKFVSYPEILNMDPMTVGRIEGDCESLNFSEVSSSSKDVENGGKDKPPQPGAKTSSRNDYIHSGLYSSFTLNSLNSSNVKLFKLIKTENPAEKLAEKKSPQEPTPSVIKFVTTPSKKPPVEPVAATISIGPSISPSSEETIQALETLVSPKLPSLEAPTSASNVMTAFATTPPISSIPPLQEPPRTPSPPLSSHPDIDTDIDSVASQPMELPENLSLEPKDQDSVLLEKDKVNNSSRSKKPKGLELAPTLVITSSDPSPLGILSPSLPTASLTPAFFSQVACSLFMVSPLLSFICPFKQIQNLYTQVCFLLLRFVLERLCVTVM
How it was run: as §1

ETV2 = target: T10, ETV2 (Homo sapiens, UniProt O00321 1-342); settings: protein: recombinant; tags: N-terminal GST; dsDNA, one strand shown
T10 sequence: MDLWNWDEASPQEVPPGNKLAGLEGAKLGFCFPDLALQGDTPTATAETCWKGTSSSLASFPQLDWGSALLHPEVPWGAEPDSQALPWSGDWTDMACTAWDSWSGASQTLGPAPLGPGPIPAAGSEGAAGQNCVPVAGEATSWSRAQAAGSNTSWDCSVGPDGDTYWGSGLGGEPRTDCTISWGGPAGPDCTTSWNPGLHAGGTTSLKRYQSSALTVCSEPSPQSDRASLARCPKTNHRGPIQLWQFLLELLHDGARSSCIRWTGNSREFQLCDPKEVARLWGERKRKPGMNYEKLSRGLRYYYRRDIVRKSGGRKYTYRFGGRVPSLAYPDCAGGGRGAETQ
How it was run: as §1

ELF3 = target: T11, ELF3 (Homo sapiens, UniProt P78545 1-371); settings: protein: recombinant; tags: N-terminal GST; dsDNA, one strand shown
T11 sequence: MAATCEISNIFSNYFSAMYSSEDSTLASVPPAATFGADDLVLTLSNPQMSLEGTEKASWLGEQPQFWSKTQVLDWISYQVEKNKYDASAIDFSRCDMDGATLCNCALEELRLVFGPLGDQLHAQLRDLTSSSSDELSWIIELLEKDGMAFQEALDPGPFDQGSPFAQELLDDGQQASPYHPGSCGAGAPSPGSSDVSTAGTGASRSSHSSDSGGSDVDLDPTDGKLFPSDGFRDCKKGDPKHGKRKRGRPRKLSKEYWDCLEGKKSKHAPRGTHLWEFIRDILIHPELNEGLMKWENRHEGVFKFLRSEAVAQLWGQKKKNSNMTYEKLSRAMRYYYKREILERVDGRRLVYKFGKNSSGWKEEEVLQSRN
How it was run: as §1

CRX = CRX (Homo sapiens, UniProt O43186 1-299); settings: protein: recombinant; tags: N-terminal GST; dsDNA, one strand shown
Chain of CRX (O43186 whole entry): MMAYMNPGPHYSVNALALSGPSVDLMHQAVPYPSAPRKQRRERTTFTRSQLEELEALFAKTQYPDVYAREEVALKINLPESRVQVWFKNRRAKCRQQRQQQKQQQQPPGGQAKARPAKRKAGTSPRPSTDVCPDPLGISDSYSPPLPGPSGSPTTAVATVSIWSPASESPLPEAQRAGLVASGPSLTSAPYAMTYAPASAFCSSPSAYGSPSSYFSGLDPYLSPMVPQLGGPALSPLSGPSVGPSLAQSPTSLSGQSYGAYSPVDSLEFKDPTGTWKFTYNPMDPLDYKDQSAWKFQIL
How it was run: as §1

ETV1 = ETV1 (Homo sapiens, UniProt P50549 1-477); settings: protein: recombinant; tags: N-terminal GST; dsDNA, one strand shown
Chain of ETV1 (P50549 whole entry): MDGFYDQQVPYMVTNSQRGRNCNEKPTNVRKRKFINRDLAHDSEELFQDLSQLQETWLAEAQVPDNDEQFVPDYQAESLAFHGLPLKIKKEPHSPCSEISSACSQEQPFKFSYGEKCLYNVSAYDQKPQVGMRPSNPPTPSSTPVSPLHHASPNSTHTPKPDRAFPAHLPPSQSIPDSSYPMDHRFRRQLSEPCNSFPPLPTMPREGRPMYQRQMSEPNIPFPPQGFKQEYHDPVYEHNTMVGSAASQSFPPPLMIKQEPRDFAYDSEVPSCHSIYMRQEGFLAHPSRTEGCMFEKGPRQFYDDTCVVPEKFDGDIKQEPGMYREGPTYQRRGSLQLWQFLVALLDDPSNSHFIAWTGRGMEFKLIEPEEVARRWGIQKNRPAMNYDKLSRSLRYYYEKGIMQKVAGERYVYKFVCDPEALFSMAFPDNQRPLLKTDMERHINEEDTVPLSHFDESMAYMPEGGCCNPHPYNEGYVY
How it was run: as §1

For TAACTA, the binding signal (FLI1) was 1.36 fold enrichment (6-mer frequency, TF over GST control), the binding signal (ELK1) was 1.29 fold enrichment (6-mer frequency, TF over GST control) and the binding signal (GABPA) was 1.46 fold enrichment (6-mer frequency, TF over GST control). The binding signal (ERG) was 1.42 fold enrichment (6-mer frequency, TF over GST control), the binding signal (ELF1) was 1.32 fold enrichment (6-mer frequency, TF over GST control) and the binding signal (EHF) was 1.27 fold enrichment (6-mer frequency, TF over GST control). For the same sequence, the binding signal (SPI1) was 1.3 fold enrichment (6-mer frequency, TF over GST control), the binding signal (SPIB) was 1.35 fold enrichment (6-mer frequency, TF over GST control) and the binding signal (ELK3) was 1.32 fold enrichment (6-mer frequency, TF over GST control). The binding signal (FEV) was 1.25 fold enrichment (6-mer frequency, TF over GST control), the binding signal (ETV5) was 1.29 fold enrichment (6-mer frequency, TF over GST control) and the binding signal (HSF1) was 1.51 fold enrichment (6-mer frequency, TF over GST control). For the same sequence, the binding signal (SPIC) was 1.36 fold enrichment (6-mer frequency, TF over GST control), the binding signal (ELF4) was 1.48 fold enrichment (6-mer frequency, TF over GST control) and the binding signal (ELK4) was 1.26 fold enrichment (6-mer frequency, TF over GST control). For the same sequence, the binding signal (ETV2) was 1.49 fold enrichment (6-mer frequency, TF over GST control), the binding signal (ELF3) was 1.33 fold enrichment (6-mer frequency, TF over GST control) and the binding signal (CRX) was 1.87 fold enrichment (6-mer frequency, TF over GST control). The binding signal (ETV1) was 1.24 fold enrichment (6-mer frequency, TF over GST control).
